In PubChem BioAssay AID1159580 (chemical genetic matrix, 2015):
Several values for one entry are separate records, joined by “and”; a condition that tells them apart may be missing. Equal values may be shown once. Screen size: about 5,500 compounds; about 2,000 (36%) were called active. Not shown: some 18% with an inconclusive outcome. No stated cut-off is given here; in the data, active means normalized growth mostly below about 0.91 (no sharp cut-off); inconclusive means no clear call, values can overlap the other calls; inactive means mostly above about 0.92. The list shows a part of the results.

Assay: chemical genetic growth profiling, strain panel (AID 1159580);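 further: tested at 20 µM; growth read once vehicle control cultures reached saturation at 30 °C; 1 = growth at the plate median or of vehicle wells; lower values mean less growth of the strain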
Details: S. cerevisiae deletion strains, growth OD

Measured: normalized growth

COc1ccc(NS(=O)(=O)c2ccc(N)cc2)nn1
inactive: locus YAL013W, strain DEP1, hits give low values 1.01 | locus YAL021C, strain ccr4, hits give low values 0.989 | locus YAL026C, strain drs2, hits give low values 1 | locus YAL030W, strain snc1, hits give low values 0.996 | locus YBL061C, strain skt5, hits give low values 0.992 | locus YBR009C, strain hhf1, hits give low values 0.978 | locus YBR021W, strain FUR4, hits give low values 1.02 | locus YBR023C, strain chs3, hits give low values 1.01 | locus YBR171W, strain sec66, hits give low values 0.999 | locus YBR229C, strain ROT2, hits give low values 1.02 | locus YBR231C, strain swc5, hits give low values 1 | locus YBR279W, strain paf1, hits give low values 1 | locus YCL011C, strain gbp2, hits give low values 1.01 | locus YCL016C, strain dcc1, hits give low values 0.996 | locus YCL029C, strain bik1, hits give low values 0.996 | locus YCL069W, strain vba3, hits give low values 0.992 | locus YCR088W, strain abp1, hits give low values 1 | locus YDL005C, strain med2, hits give low values 0.998 | locus YDL035C, strain GPR1, hits give low values 1.02 | locus YDL040C, strain nat1, hits give low values 1 | locus YDL074C, strain BRE1, hits give low values 1.04 | locus YDL101C, strain DUN1, hits give low values 1.03 | locus YDL134C, strain PPH21, hits give low values 1.01 | locus YDL185W, strain tfp1, hits give low values 0.996 | locus YDL192W, strain arf1, hits give low values 0.99 | locus YDR001C, strain nth1, hits give low values 1.01 | locus YDR069C, strain doa4, hits give low values 1 | locus YDR101C, strain arx1, hits give low values 1 | locus YDR137W, strain rgp1, hits give low values 1 | locus YDR150W, strain NUM1, hits give low values 1.02 | locus YDR159W, strain sac3, hits give low values 0.907 | locus YDR162C, strain NBP2, hits give low values 1.01 | locus YDR195W, strain ref2 1 | locus YDR297W, strain sur2, hits give low values 0.989 | locus YDR318W, strain mcm21, hits give low values 0.988 | locus YDR334W, strain swr1, hits give low values 1.01 | locus YDR335W, strain msn5, hits give low values 1 | locus YDR388W, hits give low values 0.993 | locus YDR392W, strain spt3, hits give low values 0.881 | locus YDR502C, strain sam2, hits give low values 0.983 | locus YEL003W, strain gim4, hits give low values 1.02 | locus YEL037C, strain rad23, hits give low values 0.995 | locus YEL061C, strain CIN8 (second series), hits give low values 1.01 | locus YEL061C, strain CIN8, hits give low values 1.02 | locus YER015W, strain faa2, hits give low values 1.01 | locus YER016W, strain bim1, hits give low values 0.988 | locus YER110C, hits give low values 0.992 | locus YER111C, strain swi4, hits give low values 0.995 | locus YER155C, strain BEM2 (second series), hits give low values 0.962 | locus YER155C, strain BEM2, hits give low values 1 | locus YER167W, strain BCK2, hits give low values 1.01 | locus YFR010W, strain ubp6, hits give low values 1 | locus YGL078C, strain dbp3, hits give low values 0.986 | locus YGL086W, strain mad1, hits give low values 0.995 | locus YGL167C, strain pmr1, hits give low values 0.999 | locus YGL173C, strain kem1, hits give low values 1 | locus YGL227W, strain vid30, hits give low values 1 | locus YGL240W, strain doc1, hits give low values 0.987 | locus YGL248W, strain PDE1, hits give low values 1.03 | locus YGL253W, strain hxk2, hits give low values 1.01 | locus YGR135W, strain pre9, hits give low values 0.982 | locus YGR252W, strain gcn5, hits give low values 0.953 | locus YHR013C, strain ard1, hits give low values 0.987 | locus YHR027C, strain rpn1, hits give low values 0.999 | locus YHR030C, strain SLT2, hits give low values 1.02 and 0.989 | locus YHR079C, strain IRE1 (second series), hits give low values 0.998 | locus YHR079C, strain IRE1, hits give low values 0.995 | locus YHR094C, strain hxt1, hits give low values 0.984 | locus YHR129C, strain ARP1, hits give low values 1.01 | locus YHR142W, strain chs7, hits give low values 1 | locus YHR200W, strain rpn10, hits give low values 0.999 | locus YIL066C, strain RNR3, hits give low values 1.03 | locus YIL073C, strain SPO22, hits give low values 0.965 | locus YIL125W, strain kgd1, hits give low values 0.996 | locus YIR030C, strain dcg1, hits give low values 0.99 | locus YJL092W, strain hpr5, hits give low values 1 | locus YJL095W, strain BCK1 (second series), hits give low values 1 | locus YJL095W, strain BCK1, hits give low values 1.05 and 1.01 | locus YJL115W, strain asf1, hits give low values 0.996 | locus YJL129C, strain trk1, hits give low values 1 | locus YJL134W, strain LCB3, hits give low values 1.01 | locus YJL154C, strain vps35, hits give low values 0.997 | locus YJL164C, strain tpk1, hits give low values 0.985 | locus YJL166W, strain qcr8, hits give low values 1.02 | locus YJL168C, strain set2, hits give low values 0.996 | locus YJL187C, strain SWE1 (second series), hits give low values 1.03 | locus YJR043C, strain POL32, hits give low values 1.01 | locus YJR066W, strain TOR1, hits give low values 0.934
